# An excerpt weighted towards active compounds, which were near 4.6% of everything screened.
# VACV mCherry inh – inhibitors of vaccinia virus infection (mCherry reporter signal); Potency, µM (top dose mostly 36.5 µM), inactives show at the top dose activity change, negative = inhibition, actives largely listed as inhibitors; 310,000 tested, 0.63% active; Vaccinia virus mCherry reporter infection, fluorescence; calls by dose curve; tested in A549 cells; note: nearly all actives have a fitted effect of over 35% in size
# Vaccinia Venus – inhibitors of vaccinia virus (Venus reporter). 330,000 tested, 0.46% active. Potency, µM (doses to about 36.5 µM), for inactives: at the top dose activity change, negative = inhibition, most hits filed as inhibitors. AID 720580. Vaccinia virus Venus reporter expression, fluorescence; calls by dose curve; tested in A549 cells; note: nearly all actives have a fitted effect of over 30% in size
# Marburg entry inh – inhibitors of Marburg virus binding or cell entry. Potency, µM (titrated, usually from 37.8 µM), inactives show at the top dose activity change, negative = inhibition, usual class: inhibitors. 300,000 tested, 1.8% active. Marburg virus pseudotyped entry inhibition, cell reporter; calls by dose curve; tested in HEK293 cells
# HCV inhibitor – inhibitors of hepatitis C virus infection; Huh7.5.1 HCVcc-Cre infection, luciferase reporter, 44 h; Potency, µM (series often up to 41.8 µM), for inactives: at the highest dose activity change, negative = inhibition, actives largely listed as inhibitors; 340,000 tested, 3.4% active; active = well fitted inhibition curve with a large enough effect; inconclusive = small, poorly fitted or top-dose-only effect, or another doubt; inactive = no such curve, though single readings can be large or run the other way
#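 Whole-lifecycle infectious HCVcc-Cre system; cells 1,000/well, compound then virus (~0.5 moi) added 4 h after plating, 44 h culture. Luciferase read 15 sec following 15 min substrate incubation, room temp.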
# Lassa entry inh – Lassa virus entry inhibition. 300,000 tested, 1.2% active. Potency, µM (titrated, usually from 37.9 µM), for inactives: top-dose activity change, negative = inhibition, hits mostly inhibitors. Lassa virus pseudotype entry inhibition, cell reporter. AID 540256; calls by dose curve; tested in HEK293 cells; note: nearly all actives have a fitted effect of over 50% in size
# Starred values were filed as active, the others as inactive; i = inactive; ? = inconclusive; . = no result given; [ ] = another dose, or the depositor's remark. % is set by controls: 0 for no effect and ±100 for the full control effect; potency is the fitted concentration of half-maximal effect.
SMILES,VACV mCherry inh,Vaccinia Venus,Marburg entry inh,HCV inhibitor,Lassa entry inh
Cn1cc(-c2cc3n(n2)CCC(=O)N3CCCC(=O)NCc2ccc(F)cc2)c2ccccc21,-23%,-21%,.,.,?
CC[C@@H](C)CCCCC(=O)N[C@H](CCN)C(=O)N[C@@H](C(=O)N[C@H](CCN)C(=O)N[C@@H]1CCNC(=O)C([C@@H](C)O)NC(=O)[C@@H](CCN)NC(=O)[C@@H](CCN)NC(=O)[C@@H](CC(C)C)NC(=O)[C@@H](Cc2ccccc2)NC(=O)[C@@H](CCN)NC1=O)[C@@H](C)O (stereo partly specified),0%,9%,.,.,.
CC1(C)Cc2c(sc3ncnc(NNC(=S)NCc4ccccc4)c23)CO1,-10%,-30%,?,?,0.12µM*
CCN(CC)CCN1C(=O)c2cccc3cc(N)cc(c23)C1=O,?,?,10µM*,-4%,-24%
CCOC(=O)CNc1nc(-c2ccncc2)nc2ccccc12,-22%,-14%,11µM*,?,24%
CCCNc1nc(-c2ccccc2)c(C(=O)OCC)cc1C#N,.,?,?,3.2µM*,?
COc1ccc(NS(=O)(=O)c2ccc(C(=O)N3CCCCCC3)cc2)cc1,-19%,-14%,?,14µM*,?
O=C(COc1ccc(CO)cc1)Nc1ccc(F)cc1,-13%,-13%,14%,-1%,1%
CCN(CC)c1ccc(-c2nnc(SCC(=O)NCc3ccco3)n2C)cc1,-18%,-23%,.,.,.
Cc1cnc(C)c(-c2cc(F)cc3c2OC(CNC(=O)Cc2ccccc2C)C3)n1 (stereo unspecified),-10%,5%,.,.,.
N#CC(C#N)=C1C=CC=CN1/C(=C\c1ccco1)C(=O)c1ccc(Br)cc1,?,?,6.3µM*,?,?
O=C(c1cccc(S(=O)(=O)N2CCCC2)c1)N1CCCC(C(F)(F)F)C1 (stereo unspecified),-11%,-4%,5%,13%,1%
CC(=O)Nc1ccc(NC(=O)c2ccccc2CCc2ccccc2)cc1,i,4%,?,20%,10µM*
CCc1cc(C(=O)NC2CCCN(Cc3ccccc3F)C2)n(C)n1 (stereo unspecified),.,.,.,8.9µM*,.
O=C(CSc1ccc(-c2cccnc2)nn1)Nc1ccc(Br)cc1,?,?,-24%,13µM*,?
CN(C)S(=O)(=O)c1ccc(C(=O)NCCSc2ccc(Br)cc2)cc1,?,?,-24%,22µM*,?
CSc1nccc(NC(=O)c2cccc(Br)c2)n1,i,-19%,?,10µM*,-2%[46.1 µM]
O=[N+]([O-])c1ccc(Sc2cccc3cccnc23)c2cccnc12,.,.,?,10µM*,?
COc1ccc(-c2cc(C(=O)Nc3cccc(O)c3)on2)cc1OC,-9%,-4%,.,.,?
CCOc1ccc2nc(NC(=O)C(NS(=O)(=O)c3cccc4nsnc34)C(C)C)sc2c1 (stereo unspecified),7.9µM*,?,-6%,?,.
Cc1cc(C)c(S(=O)(=O)NCCCn2ccnc2)cc1C,-19%,-12%,3.5µM*,-13%,?
O=C(CN1CCCc2ccccc21)N/N=C/c1ccccc1,-5%,1%,?,-4%,13%
CC(C)Cc1nc2cc(NS(=O)(=O)N(C)C)cc(C(=O)N3CCc4sccc4C3)c2n1C,0%,-7%,.,.,.
CCCOc1ccccc1-n1sc2c(c1=S)-c1cc(OC)cc3c1N(C(=O)C3=O)C2(C)C,i,-2%,?,13µM*,?
COc1ccc(C(=O)N/N=C\c2ccc(OC)c(COc3ccccc3Br)c2)c(OC)c1,.,.,.,18µM*,.
SMILES,VACV mCherry inh,Vaccinia Venus,Marburg entry inh,HCV inhibitor,Lassa entry inh
C=CCOc1ccccc1CNCCc1ccc(S(N)(=O)=O)cc1,i,0%,?,7%,-5%[46.1 µM]
CCOc1ccc(Br)cc1/C(C)=N\NC1=NCCN1,.,?,?,4.5µM*,?
O=C(NC1CCN(Cc2ccccc2)CC1)c1ccccc1OCc1ccccc1Cl,-3%,-15%,?,?,10µM*
OC1(c2cccnc2)CCN(Cc2ccc3c(c2)CN(Cc2ccc4nsnc4c2)CCO3)CC1,-25%,-21%,.,.,.
CCN(CC)CCCNC(=O)CSc1nc2c(c(C(F)(F)F)n1)CCc1ccccc1-2,-20%,-21%,?,16µM*,?
Cc1cc(C(=O)NCCC2=CCCCC2)c(C)o1,.,.,15µM*,9%,?

# Bioassay records as filed in PubChem BioAssay.
